# In PubChem BioAssay (Tox21):
# “And” between values parts separate entries of the source, which are not always exact repeats. Identical values can stand only once. Results filed as inconclusive are left out. Entries that show only a call come without a potency. A structure can be active in one record and inactive in another. The source made the active and inactive calls. Unless noted, calls follow the shape of the dose curve; as a rule, active = well fitted curve in the direction sought with a large enough effect in the repeat runs; inconclusive = weak or mixed curves; inactive = no such curve, though single readings can be large; an effect the other way counts as inactive or inconclusive.
# Experiments:
# [1] = A CellTox Green Cytotoxicity Assay to monitor cytotoxicity in HepG2 cells - 0 hour (AID 1224882); also: nearly all actives have a fitted effect of over 35% in size
# Summary of the method: (§1)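 Cells and non-lytic dye reagent are dispensed together (600 HepG2 cells/well) and incubated 5 h before DMSO compound transfer. Kinetic fluorescence is then recorded in the same wells during 40 h at 37 C.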
# [2] = A CellTox Green Cytotoxicity Assay to monitor cytotoxicity in HepG2 cells - 32 hour (AID 1224883); also: nearly all actives have a fitted effect of over 50% in size; also: potency is read from the fitted curve at half-maximal effect
# Summary of the method: as §1
# [3] = A CellTox Green Cytotoxicity Assay to monitor cytotoxicity in HEK293 cells - 8 hour (AID 1224884); also: nearly all actives have a fitted effect of over 35% in size
# Summary of the method: (§2)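 Cells (HEK293, 600/well) and dye reagent are dispensed together. After 5 h at 37 C, 23 nL compound is pinned in. Plates stay at 37 C for 40 h with fluorescence read at 0h, 8h, 16h, 24h, 32h and 40h.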
# [4] = qHTS RealTime-Glo MT Cell Viability Assay in HepG2 cells - 16 hour (AID 1224885); also: nearly all actives have a fitted effect of over 50% in size; also: potency is read from the fitted curve at half-maximal effect
# Summary of the method: (§3)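 Tox21 10K library screened in qHTS format on HepG2 cells carrying RealTime-Glo reagents. Compounds were added after a 5 h preincubation, and the luminescent signal from continuous culture was measured repeatedly during 40 h treatment.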
# [5] = qHTS RealTime-Glo MT Cell Viability Assay in HEK293 cells - 8 hour (AID 1224887); also: nearly all actives have a fitted effect of over 50% in size; also: potency is read from the fitted curve at half-maximal effect
# Summary of the method: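 Real-time viability in HEK293: signal arises when living cells convert a prosubstrate for NanoLuc in the medium, so luminescence tracks viable cell number. Compound (23 nL, DMSO) added 5 h post-seeding; kinetic reads at 0–40 h, 37 C.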
# [6] = A CellTox Green Cytotoxicity Assay to monitor cytotoxicity in HEK293 cells - 16 hour (AID 1224888); also: nearly all actives have a fitted effect of over 35% in size
# Summary of the method: as §2
# [7] = qHTS RealTime-Glo MT Cell Viability Assay in HepG2 cells - 0 hour (AID 1224889); also: nearly all actives have a fitted effect of over 50% in size
# Summary of the method: as §3
# [8] = qHTS assay to identify small molecule antagonists of the estrogen receptor alpha (ER-alpha) signaling pathway using the BG1 cell line in the presence of 0.1 nM 17-beta-estradiol - cell viability counter screen (AID 1259241); also: nearly all actives have a fitted effect of over 40% in size; also: potency is read from the fitted curve at half-maximal effect
# Summary of the method: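 In this screen, hormone-deprived VM7Luc4E2 cells were seeded at 4,000 per well, dosed with compound and 0.1 nM estradiol final, and incubated 22 hr at 37C and 5% CO2; fluorogenic live-cell protease signal reported viability.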
# [9] = qHTS assay to identify small molecule antagonists of the androgen receptor (AR) signaling pathway using the MDA cell line in the presence of 0.5 nM R1881 - cell viability counter screen (AID 1259242); also: nearly all actives have a fitted effect of over 45% in size
# Summary of the method: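 Steps: plate MDA-kb2 cells, rest 5 hr at 37C without CO2; pin in compounds in DMSO; add R1881 to 0.5 nM final; incubate 16 hr; add CellTiter-Fluor, 30 min; read fluorescence.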
# [10] = molecular target: Estrogen receptor (Homo sapiens) (UniProt P03372); test: qHTS assay to identify small molecule antagonists of the estrogen receptor alpha (ER-alpha) signaling pathway using the BG1 cell line in the presence of 0.1 nM 17-beta-estradiol (AID 1259244); also: nearly all actives have a fitted effect of over 50% in size; also: potency is read from the fitted curve at half-maximal effect
# Summary of the method: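 Antagonist mode: compounds in DMSO are pinned onto VM7Luc4E2 reporter cells, 0.1 nM final 17beta-estradiol is added, and after 22 h at 37C luciferase luminescence is measured with ONE-Glo.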
# [11] = qHTS assay to identify small molecule HDAC inhibitors - cell viability counter screen (AID 1259365)
# Summary of the method: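 Measured quantity is CellTiter-Glo luminescence from wild-type HCT-116 cells after compound incubation of 2hr at 37C, 5% CO2; reagent developed 30min at room temperature.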
# [12] = qHTS assay to identify small molecule agonists of the sonic hedgehog signaling (Shh) pathway - cell viability counter screen (AID 1259366); also: nearly all actives have a fitted effect of over 50% in size; also: potency is read from the fitted curve at half-maximal effect
# Summary of the method: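 In quantitative high-throughput format, 3T3 Gli1-Luc cells were exposed to compounds for 24hr and multiplexed for viability using CellTiter-Fluor, incubated 1hr at 37C before the fluorescence read.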
# [13] = qHTS assay to identify small molecule antagonists of the sonic hedgehog signaling (Shh) pathway - cell viability counter screen (AID 1259367); also: nearly all actives have a fitted effect of over 55% in size; also: potency is read from the fitted curve at half-maximal effect
# Summary of the method: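 Conditioned medium drove Shh signaling in 3T3 Gli1-Luc cells exposed to compounds at 37C and 5% CO2. Viability was determined from CellTiter-Fluor fluorescence, with reagent incubated 1 hr after 23 hr of treatment.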
# [14] = qHTS assay to identify small molecule agonists of the sonic hedgehog signaling (Shh) pathway (AID 1259368; calls by dose curve;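 also: NIH/3T3-derived 3T3Gli1-Luc cells carrying a stable Gli1-driven firefly luciferase reporter; series mostly up to about 92 µM; nearly all actives have a fitted effect of over 15% in size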)
# Summary of the method: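 Cells of a mouse NIH/3T3 clone stably expressing luciferase under the Gli1 transcriptional response element are exposed to test chemicals for 24 hr at 37 C. Pathway activation is detected as a rise in luminescence.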
# [15] = qHTS assay to identify small molecule antagonists of the sonic hedgehog signaling (Shh) pathway (AID 1259369; calls by dose curve; also: nearly all actives have a fitted effect of over 45% in size; also: potency is read from the fitted curve at half-maximal effect)
# Summary of the method: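 Cells are plated and held 4hr at 37 C, compounds (DMSO) are pinned in, conditioned medium is added to stimulate the pathway, and after 24hr luciferase reagent is added for 30min before luminescence is read.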
# [16] = A CellTox Green Cytotoxicity Assay to monitor cytotoxicity in HepG2 cells - 8 hour (AID 1224890); also: nearly all actives have a fitted effect of over 45% in size; also: potency is read from the fitted curve at half-maximal effect
# Summary of the method: as §1
# [17] = qHTS assay to identify small molecule HDAC inhibitors (AID 1259364); also: potency is read from the fitted curve at half-maximal effect;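 also: wild-type HCT-116 cells with endogenous class I/II HDAC activity; nearly all actives have a fitted effect of over 45% in size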
# Summary of the method: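 Cells (HCT-116, wild type) are seeded at 1,500 per well, incubated overnight, treated with compound in DMSO for 2 hr, then developed with HDAC-Glo I/II reagent for 30 min at room temperature.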
# [18] = molecular target: Androgen receptor (Homo sapiens) (UniProt P10275); test: qHTS assay to identify small molecule antagonists of the androgen receptor (AR) signaling pathway using the MDA cell line in the presence of 0.5 nM R1881 (AID 1259243)
# Summary of the method: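 Stably transfected MDA-kb2 cells express luciferase from an MMTV promoter bearing both AR and GR response elements. Compounds plus 0.5 nM R1881 (final) were incubated 16 hr at 37C without CO2, then luminescence measured.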
# [19] = qHTS assay to identify small molecule phospholipidosis (PLD) inducers (AID 1259344; active = well fitted curve in the direction sought with a large enough effect; an effect the other way counts as inactive or inconclusive)
# Summary of the method: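 After 4 h attachment on collagen I, HepG2 cells were dosed with compound alongside LipidTOX Red, kept 24 h at 37 C, fixed, and imaged for lamellar phospholipid pits.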
# [20] = qHTS RealTime-Glo MT Cell Viability Assay in HEK293 cells - 24 hour (AID 1224886); also: nearly all actives have a fitted effect of over 50% in size; also: potency is read from the fitted curve at half-maximal effect
# Summary of the method: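 Luminescence generated by NanoLuc from substrate produced by living HEK293 cells served as the viability signal. Each value reflects the reading at its stated time point during continuous 40 h compound exposure at 37 C.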
# Sequence of Estrogen receptor (Homo sapiens) (P03372 whole entry, looked up): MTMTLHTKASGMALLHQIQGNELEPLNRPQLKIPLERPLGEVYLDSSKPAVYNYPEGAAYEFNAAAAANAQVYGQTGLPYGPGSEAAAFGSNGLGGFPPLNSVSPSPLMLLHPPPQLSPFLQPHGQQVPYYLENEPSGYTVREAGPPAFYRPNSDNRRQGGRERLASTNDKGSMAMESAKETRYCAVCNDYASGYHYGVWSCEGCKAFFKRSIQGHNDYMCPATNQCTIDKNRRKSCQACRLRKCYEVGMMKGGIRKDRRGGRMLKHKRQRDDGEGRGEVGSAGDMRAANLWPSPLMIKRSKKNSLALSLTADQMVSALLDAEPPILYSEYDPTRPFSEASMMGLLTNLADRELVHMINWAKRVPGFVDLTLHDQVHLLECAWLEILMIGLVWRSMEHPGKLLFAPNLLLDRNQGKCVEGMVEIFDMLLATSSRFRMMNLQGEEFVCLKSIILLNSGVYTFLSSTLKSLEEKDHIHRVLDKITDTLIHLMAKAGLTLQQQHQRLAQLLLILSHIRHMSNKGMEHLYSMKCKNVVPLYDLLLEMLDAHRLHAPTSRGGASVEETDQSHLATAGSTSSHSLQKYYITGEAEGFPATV
# Sequence of Androgen receptor (Homo sapiens) (P10275 whole entry, looked up): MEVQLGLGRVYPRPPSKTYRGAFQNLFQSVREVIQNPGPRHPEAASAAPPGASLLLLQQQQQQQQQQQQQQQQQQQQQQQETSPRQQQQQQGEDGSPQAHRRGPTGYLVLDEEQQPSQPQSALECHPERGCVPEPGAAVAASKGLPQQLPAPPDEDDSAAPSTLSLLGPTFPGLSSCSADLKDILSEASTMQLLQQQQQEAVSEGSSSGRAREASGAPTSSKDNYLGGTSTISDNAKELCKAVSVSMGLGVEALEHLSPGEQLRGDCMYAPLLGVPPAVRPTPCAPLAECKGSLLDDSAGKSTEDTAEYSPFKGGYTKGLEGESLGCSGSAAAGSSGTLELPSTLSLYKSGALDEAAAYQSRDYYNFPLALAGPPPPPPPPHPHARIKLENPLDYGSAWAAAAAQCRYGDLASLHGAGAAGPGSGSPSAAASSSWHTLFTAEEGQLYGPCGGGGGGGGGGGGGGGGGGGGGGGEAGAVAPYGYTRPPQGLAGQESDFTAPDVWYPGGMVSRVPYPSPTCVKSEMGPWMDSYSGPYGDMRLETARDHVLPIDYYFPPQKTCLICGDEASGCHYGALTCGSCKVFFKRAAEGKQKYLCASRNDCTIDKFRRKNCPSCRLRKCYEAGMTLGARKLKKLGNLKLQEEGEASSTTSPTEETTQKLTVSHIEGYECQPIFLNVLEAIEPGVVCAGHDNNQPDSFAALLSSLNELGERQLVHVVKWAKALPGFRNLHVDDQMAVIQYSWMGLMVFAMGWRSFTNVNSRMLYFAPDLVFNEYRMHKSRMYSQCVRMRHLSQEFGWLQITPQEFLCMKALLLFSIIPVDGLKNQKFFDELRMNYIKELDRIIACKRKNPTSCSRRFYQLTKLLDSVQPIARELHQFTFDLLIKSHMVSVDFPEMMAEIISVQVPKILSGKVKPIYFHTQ
SMILES,Potency [1],Potency [2],Potency [3],Potency [4],Potency [5],Potency [6],Potency [7],Potency [8],Potency [9],Potency [10],Potency [11],Potency [12],Potency [13],Potency [14],Potency [15],Potency [16],Potency [17],Potency [18],outcome [19],Potency [20]
CC(C)(C#N)N=NC(C)(C)C#N,inactive,inactive,inactive,inactive,inactive,inactive,inactive,inactive,inactive,inactive,inactive,inactive,inactive,inactive,inactive,–,–,–,–,–
Cn1c(-c2ccccc2)cc(-c2ccccc2)[n+]1C,inactive,inactive,inactive,inactive,inactive,inactive,inactive,inactive,–,5.44 µM (active) and 24.3 µM (active),inactive,inactive,inactive,inactive,306 nM (active) and inactive,inactive,inactive,–,–,–
O=NN(c1ccccc1)c1ccccc1,inactive,inactive,inactive,inactive,inactive,inactive,inactive,inactive,inactive,inactive,inactive,inactive,inactive,inactive,inactive,–,inactive,–,–,–
CNC(=S)S,inactive,inactive,inactive,inactive,inactive,inactive,inactive,inactive,inactive,inactive,inactive,inactive,inactive,inactive,inactive,inactive,–,–,–,–
CNC(=O)CSP(=S)(OC)OC,inactive,inactive,inactive,inactive,inactive,inactive,inactive,inactive,inactive,inactive,inactive,inactive,28.1 µM (active) and inactive,inactive,14.1 µM (active) and inactive,–,inactive,–,–,–
CC(C)(O)C(=O)Nc1ccc([N+](=O)[O-])c(C(F)(F)F)c1,inactive,inactive,inactive,inactive,25.1 µM (active),inactive,inactive,inactive,inactive,31.3 µM (active) and 35.5 µM (active),inactive,inactive,inactive,inactive,24.8 µM (active) and 22.4 µM (active),–,inactive,–,–,–
COc1ccc(C=O)cc1OC,inactive,inactive,inactive,inactive,inactive,inactive,inactive,inactive,inactive,inactive,inactive,inactive,inactive,inactive,24.6 µM (active),–,inactive,–,–,–
CC(C)COC(=O)c1ccccc1C(=O)OCC(C)C,inactive,inactive,inactive,inactive,inactive,inactive,inactive,inactive,inactive,inactive,inactive,inactive,inactive,inactive,inactive,inactive,–,–,–,–
Oc1ccc(Cl)cc1Cc1ccccc1,inactive,inactive and 33.1 µM (active),inactive,49.6 µM (active) and inactive,21.9 µM (active) and 26.3 µM (active) and 21.3 µM (active),–,inactive,inactive,inactive,–,inactive,55.1 µM (active) and inactive,inactive,inactive,13.7 µM (active) and 24.6 µM (active),–,inactive,12.2 µM (active) and 4.38 µM (active),inactive,–
Cc1cccc(N=Nc2ccc(N(C)C)cc2)c1,inactive,inactive,inactive,inactive,–,inactive,inactive,27.3 µM (active),inactive,inactive,inactive,35 µM (active),–,–,inactive,–,3.5 µM (active) and 6.86 µM (active),–,–,–
CCCCCCCCCC(CC)c1ccc(S(=O)(=O)O)cc1 (centres undefined),inactive,54.9 µM (active) and 21.3 µM (active) and 38.9 µM (active),–,inactive,inactive,–,inactive,inactive,inactive,–,inactive,inactive,inactive,inactive,inactive,inactive and 34.7 µM (active),inactive,–,inactive,44.1 µM (active) and inactive
COc1ccc(O)c(C(C)(C)C)c1,inactive,–,inactive,inactive,inactive,inactive,inactive,inactive,inactive,inactive,inactive,inactive,inactive,inactive,inactive,–,inactive,–,–,inactive
Cc1ccc([N+](=O)[O-])cc1,inactive,inactive,inactive,inactive,inactive,inactive,inactive,inactive,inactive,inactive,inactive,inactive,inactive,inactive,inactive,inactive,–,–,–,–
